# Rows were chosen to be rich in hits. Some 5.9% of all compounds tested hit in one or more screens of this group.
# GLP1R ag: activates the human GLP-1 receptor; Potency, µM (highest dose often 45.6 µM), for inactives: top-dose activation, most hits filed as activators; AID 624172; HEK293 GLP-1R CRE-luciferase, luminescence, 4-6 h; cells express a hypersensitive GLP-1R form; P43220; 380,000 tested, 0.007% active; further: % of control where 0% means no effect
# VP16 counter: Gal4-VP16 reporter inhibition counter-screen | Drosophila S2 Gal4-VP16 UAS-luciferase, luminescence, 20 h | Potency, µM (top dose mostly 53.6 µM), for inactives: at the highest dose activity, negative = inhibition, actives largely listed as inhibitors | 310,000 tested, 3.5% active;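 further: Gal4-VP16 expression switched on by copper sulfate through the metallothionein promoter; on the % scale 0 is the no-effect control and ±100 the full control effect; nearly all actives have a fitted effect of over 50% in size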
# GLP-1R inv ag: GLP-1 receptor (human) inverse agonism; P43220; HEK293 GLP-1R CRE-luciferase, luminescence, 24 h; GLP-1R form is constitutively active; Potency, µM (top dose mostly 38.3 µM), for inactives: at the highest dose activity change, negative = inhibition, hits mostly inhibitors; 410,000 tested, 1.6% active; further: on the % scale 0 is the no-effect control and ±100 the full control effect; nearly all actives have a fitted effect of over 55% in size
#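 Stable HEK293 clone (constitutively active GLP-1R + cAMP-response luciferase); 200 cells/uL plated, 12 h pre-culture, compound 24 hr, 37 deg C/5% CO2; detection reagent 12 min RT; luminescence.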
# RORgamma inh: ROR gamma (mouse) transcription inhibition. Potency, µM (series often up to 53.6 µM), for the others: at the top dose activity change, negative = inhibition, hits mostly inhibitors. 310,000 tested, 5.4% active. P51450. Drosophila S2 Gal4-RORgamma UAS-luciferase reporter, 20 h. AID 2551; further: on the % scale 0 is the no-effect control and ±100 the full control effect; nearly all actives have a fitted effect of over 60% in size
# Target sequence (P51450 whole entry, looked up, the tested form may be a part): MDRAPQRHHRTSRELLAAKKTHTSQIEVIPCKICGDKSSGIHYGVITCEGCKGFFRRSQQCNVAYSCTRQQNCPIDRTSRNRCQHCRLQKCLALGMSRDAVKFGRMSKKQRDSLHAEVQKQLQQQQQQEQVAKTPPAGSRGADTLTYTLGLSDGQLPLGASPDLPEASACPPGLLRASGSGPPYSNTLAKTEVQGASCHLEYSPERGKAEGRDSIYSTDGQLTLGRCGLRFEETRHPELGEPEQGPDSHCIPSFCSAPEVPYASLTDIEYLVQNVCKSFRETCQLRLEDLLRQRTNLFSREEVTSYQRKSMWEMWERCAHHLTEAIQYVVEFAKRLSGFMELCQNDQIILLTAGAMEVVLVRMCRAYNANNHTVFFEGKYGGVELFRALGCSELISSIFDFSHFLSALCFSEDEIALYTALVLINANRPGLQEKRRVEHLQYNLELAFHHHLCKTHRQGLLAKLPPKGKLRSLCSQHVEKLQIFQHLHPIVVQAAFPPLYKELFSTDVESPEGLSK
#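 ROR gamma transcriptional activity was tracked as Gal4-UAS luciferase output in stably transfected Drosophila Schneider cells, with compound added 1 hr before 700 uM copper sulfate induction and a 20 hr ambient-temperature incubation.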
# GLP1R cytotox: cytotoxicity counter-screen for GLP-1 receptor inverse agonists; HEK293 cAMP-luciferase reporter cells, luminescence, 24 h; Potency, µM (highest dose often 38.3 µM), without a hit: top-dose activity change, negative = inhibition, hits mostly inhibitors; 410,000 tested, 0.13% active; AID 624418;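 further: loss of luciferase light is scored as toxicity; on the % scale 0 is the no-effect control and ±100 the full control effect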
#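 Quantitative HTS format, 1536 wells, 200 cells/uL seeded. Compounds: 23 nL, 24 h, 37 °C. Detection: luciferase reagent, luminescence at 12 min RT; decreased signal taken as cytotoxic.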
# * = called active by the depositor; ? = inconclusive; . = no result shown; [ ] = dose if it differs, or a comment. The call rests on the fitted dose curve; in most records, active means well fitted curve in the direction sought with a large enough effect; inconclusive means small, poorly fitted or top-dose-only effect, or another doubt; inactive means no such curve, though single readings can be large; an effect the other way counts as inactive or inconclusive. Potency means the concentration at half of the fitted maximal effect.
SMILES,GLP1R ag,VP16 counter,GLP-1R inv ag,RORgamma inh,GLP1R cytotox
Cc1ccc(-c2nc3cc(C)ccc3o2)cc1,-8%,14µM*,-2%,11µM*,-8%
Cc1ccc(CNC(=O)c2cc(C)nc3c2c(C)nn3-c2ccc(C)cc2)cc1,.,.,-7%,.,9%
CC(c1cccs1)N(Cc1ccco1)C(=S)Nc1ccc(F)c(Cl)c1 (stereo not given),4%,?,24%,?,1%
N#C/C(=C\c1cccs1)C(=O)c1ccccc1Cl,-7%,7.9µM*,-30%,?,10%
NCC(=O)N[C@@H](CCCN=C(N)N)C(=O)NCC(=O)N[C@@H](CC(=O)O)C(=O)N[C@@H](CO)C(=O)O,.,-1%,.,11%,.
COCCn1c(=O)c(-c2ccc(Cl)cc2)nc2cnc(N3CCOCC3)nc21,.,8%,.,-8%,.
O=C(COC(=O)C1CCC1)NCc1ccccc1Cl,16%,-6%,-19%,-5%,-4%
COc1ccc(-c2[nH]c(-c3cccc(OC)c3)nc2SCC(=O)NC2CCCC2)cc1,6%,-12%,?,?,-15%
O=C1CNC(=S)N1c1nc2ccccc2s1,0%,5.6µM*,7%,0.79µM*,1%
CNC(=S)N1CCN(c2nc(-c3cccc(OC)c3)cs2)CC1,0%,24%,-22%,-1%,-5%
Cc1ccc(C)c(-n2nnc(-c3nc(-c4ccc(Cl)cc4)no3)c2N)c1,.,.,2%,.,5%
O=C1CCN(CCc2ccccc2)CCN1[C@H](COc1ccccc1)Cc1ccccc1,-5%,-8%,10µM*,42%,-17%
CN(C)C(=O)NC1CCCCCCC1,.,-8%,.,-4%,.
Cc1cccc(/C=C2/Sc3ccc(C(=O)NCCN4CCCC4)cc3NC2=O)c1,11%,-29%,?,?,?
COc1ccc(Br)cc1/C=N/NC(=O)Cn1nnnc1N,1%,5%,-16%,-11%,?
O=C(NCCC1=CCCCC1)c1cc(COc2ccc(F)cc2Cl)on1,3%,0%,5µM*,8%,-11%
O=c1c2oc3ccccc3c2[nH]c(=S)n1-c1ccc(F)cc1,3%,?,57%,4µM*,-6%
O=C(Nc1nccs1)c1ccccn1,-3%,13µM*,?,2.5µM*,?
COC(=O)c1ccc(NC(=S)N2CCN(Cc3cccc(C)c3)CC2)cc1,-10%,?,0%,11µM*,-7%
Cc1c(C(=O)N(C)C2CCCCC2)sc2ncnc(N3CCN(c4ccccc4F)CC3)c12,-2%,-14%,13µM*,15%,-10%
CC(C)C[C@H](NC(=O)c1nc[nH]c1C(=O)N[C@@H](CC(C)C)C(=O)OC(C)(C)C)C(=O)OCc1ccccc1,-3%,7.1µM*,?,5µM*,-13%
Cn1c2ccccc2c2cnn(CC(=O)Nc3ccccc3C(F)(F)F)c(=O)c21,.,.,-1%,.,1%
Oc1cccc(NC(=S)N=Nc2c(O)[nH]c3ccccc23)c1,2%,-3%,96%,15%,?
CCOC(=O)C1=C(C)N=c2s/c(=C\c3ccc(C(=O)O)cc3)c(=O)n2C1c1ccc(OC)cc1OC (stereo not given),-5%,.,11%,.,?
O=C(Nc1ccc(Cl)c(C(F)(F)F)c1)c1ccncc1,3%,22%,?,-3%,-2%
SMILES,GLP1R ag,VP16 counter,GLP-1R inv ag,RORgamma inh,GLP1R cytotox
CC(CCc1ccccc1)NC(=O)CNC(=S)N(Cc1cccs1)C1CCCC1 (stereo not given),11%,0%,5µM*,?,-3%
COc1ccccc1OCCN1CSC(=S)N(C)C1,3%,?,?,?,?
O=C1[C@H]2[C@@H](c3ccc(Cl)cc3)N3C(=O)N(c4cccc(Cl)c4)C(=O)[C@@]3(Cc3ccc(Cl)cc3)[C@H]2C(=O)N1C1CCCCC1,-6%,.,4µM*,.,-16%
Cc1cc(SCC(=O)OC/C(O)=C(\C#N)c2nc3ccccc3[nH]2)c(C)cc1Br,-1%,18µM*,?,6.3µM*,?
CCCCC(=O)NC(=S)NNC(=O)CCc1ccccc1,-1%,-7%,11%,11µM*,-15%
O=C(CCc1ccccc1)NNC(=S)NC(=O)c1ccccc1,-1%,?,-1%,4.5µM*,-10%
O=C(Nc1cccc(-c2cn3ccccc3n2)c1)c1cc2ccccc2oc1=O,-3%,8.9µM*,0%,?,-3%
Oc1ccc(/C=N/n2c(C3CCCCC3)n[nH]c2=S)c(O)c1,-2%,-3%,62%,-16%,0%
Cn1c(=O)c2c(nc(Sc3ncccn3)n2Cc2ccc(Cl)cc2)n(C)c1=O,-3%,16µM*,-6%,-39%,2%
Cc1ccc(/C=N/n2c(-c3cccnc3)n[nH]c2=S)o1,3%,-13%,12%,-39%,-2%
Cc1cccc(NC(=O)CSc2nc3c(oc4ccccc43)c(=O)n2C(C)C)c1,.,.,?,.,-14%
CC(C)(C)c1cc(C(=O)NNc2ccc(OC(F)(F)F)cc2)n(Cc2ccccc2)n1,4%,-17%,2.2µM*,29%,6%
COc1cccc(OCCCn2cc(/C=C3/C(=N)N4C=C(C)SC4=NC3=O)c3ccccc32)c1,-1%,1.4µM*,9%,2.2µM*,-10%
Cc1ccccc1OCc1n[nH]c(=S)n1-c1ccccc1,4%,8.9µM*,-2%,2.5µM*,?
COc1ccc2c(c1)CCc1c(C(=O)Nc3c(C)nn(Cc4ccc(Cl)c(Cl)c4)c3C)noc1-2,.,.,-6%,.,1%
Cc1ccc(NC(=O)C2CC(=O)N/C(=N/NC(=O)c3ccc(C)cc3)S2)cc1 (stereo not given),-21%,10µM*,3%,2.2µM*,-9%
Cc1ccc(-n2c(SCCC(C)C)nc3sc4c(c3c2=O)CC(C)(C)OC4)cc1,.,.,1%,.,0%
Cc1cccc(C(=O)NC(NCc2ccco2)C(Cl)(Cl)Cl)c1 (stereo not given),1%,-9%,?,-22%,-1%
Cc1[nH]nc2c1C(c1ccc(-c3ccc(Cl)cc3)o1)C(C#N)=C(N)O2 (stereo not given),-13%,?,-14%,?,?
CCOC(=O)C(=O)N1CCC(Cc2ccccc2)CC1,9%,20%,-15%[7.66 µM],-9%,21%[7.66 µM]
CCOC(=O)c1ccc(NC(=O)c2c(NC(=O)CCC(=O)O)sc3c2CCCCC3)cc1,-1%,1%,12%,10µM*,0%
CN(C)c1ccc(/C=N/n2c(-c3ccccc3Br)n[nH]c2=S)cc1,7%,4%,25%,3.5µM*,1%

# Bioassay records (PubChem BioAssay)
